{
  "source": "the supplement of paper PMC6555819",
  "data": [
    {"system": "LXRb homodimer (NR concentration 270 nM)", "experiment": "PBM binding z-score (relative to random genomic background probes); higher = stronger binding; sequences stand for … in GC…GCGATTGACAGCGTAGAATGAAGG", "outline": "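Binding z-scores take random background probes as their reference. They come from custom Agilent 4×180K protein-binding microarrays incubated 1 h with ligand-free nuclear receptor dimers, with antibodies against each partner (one per run) detecting binding. Scanned fluorescence was regression-normalized.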", "values": [
      {"sequence": "TTACCAGGGTGAAGGTCGTTGATCCCTCTGTAGA", "PBM binding z-score": -0.184},
      {"sequence": "TCATATAGGTAAACTGGTGAAAGTCCGTAAGTTA", "PBM binding z-score": -0.0343},
      {"sequence": "TCTATTAGTTCATTAGGGCAACCGAAACAGCGGA", "PBM binding z-score": 1.34},
      {"sequence": "TCTTGTAGATCAACGGTTAAGAAAGCCGAAGCCT", "PBM binding z-score": -0.0358},
      {"sequence": "TCTAGTTAGTCAAAGGTCACACACTCGAAATGCG", "PBM binding z-score": 1.76},
      {"sequence": "ATCTCTATGTAACCAAGTTCAGTGAATGCCGAAC", "PBM binding z-score": 0.572},
      {"sequence": "TGAATGAGGTTATAAGATCACGGAACGTTGCAAA", "PBM binding z-score": -0.205},
      {"sequence": "CGTCAAAGTTCGAGGTAACGTAACAGAAAGCAGC", "PBM binding z-score": -0.403},
      {"sequence": "CAAACTAGGCCAAAGGTCAAAGTCGAGCCAACCA", "PBM binding z-score": 2.08},
      {"sequence": "GCATATAGGTAATAGAAGGTGAAAGTCCGATTGT", "PBM binding z-score": -0.597},
      {"sequence": "TCTTGTAGATCAGCAGGTTAAGAAGGCTGGCCAA", "PBM binding z-score": -0.714},
      {"sequence": "GCTGCTAGGTCAACTGATCGTCAGCTAAAGCTCG", "PBM binding z-score": -0.26},
      {"sequence": "TTACCAAGGGGAAGGTCGTTGATCCCTCTGTAGA", "PBM binding z-score": -0.862},
      {"sequence": "CTCGAAAGGTTGGTTGAGGTGAGTATACGGATAA", "PBM binding z-score": -0.269},
      {"sequence": "TCTTGTAGATAAATAGAGGTTAAGAAAGTGCGCT", "PBM binding z-score": 0.214},
      {"sequence": "GCTCGGAGGATAAGGTCAGAGCTTTGTCCGTAGA", "PBM binding z-score": -1.34},
      {"sequence": "TCATATCGGTAAAGGTGAAAGTCGAACGATATGA", "PBM binding z-score": -0.304},
      {"sequence": "CGTCCAAGGTCAACGGTCAGTGAAGAGATGACGG", "PBM binding z-score": 0.938},
      {"sequence": "GCTATTAGTTGATAGGGCAACCGAATGATTCTCG", "PBM binding z-score": -0.693},
      {"sequence": "GATACAGGGTCAAGGCCGGAGTACGCGTATTGAT", "PBM binding z-score": -0.495},
      {"sequence": "CGAACTAGGTCATTGACACGACAGTGAATAGTAA", "PBM binding z-score": 0.158},
      {"sequence": "CCTACTGTGCCAAAGGTCATTGATTCCAATGCTC", "PBM binding z-score": 2.14},
      {"sequence": "TCTCGGAGTACACGAAAGGTCAGAGCTCGACATC", "PBM binding z-score": -0.426},
      {"sequence": "CCAGACAGGTGAAAGGGAACTCAGTCTGGTACGC", "PBM binding z-score": -0.681},
      {"sequence": "ATCTAAAGGTCGTGAGGTGAGTATACAGAAAGGC", "PBM binding z-score": 1.12},
      {"sequence": "CCGACTGCGGCAAAGGTTACCATACTCAGTACGA", "PBM binding z-score": -0.464},
      {"sequence": "TCTTGTAGCTCAGCAGGTTAAGAAAGCTGGCCAA", "PBM binding z-score": -0.79},
      {"sequence": "CCTACTGGGCGAAAGGTCATTGATTCCAATGCTC", "PBM binding z-score": 0.417},
      {"sequence": "ATTGAAAGGTCGTGAGGTGAGTATACAGAAAGGC", "PBM binding z-score": 1.2},
      {"sequence": "CTAGACAGGTGAGAAGGTAACTCAGCCTCGATTA", "PBM binding z-score": -0.733},
      {"sequence": "AGTCAAAGTTCACTAGGTGACGTAAGATTCAGCT", "PBM binding z-score": 0.835},
      {"sequence": "TCTTGTAGATCAAGCAGGTTAAGCAAGCCTGAGT", "PBM binding z-score": -0.672},
      {"sequence": "GCTAGCAGGCCATTTGGTTCACTCAATGACGGGC", "PBM binding z-score": -0.937},
      {"sequence": "CCTAGCAGGCCAAGCTGGGTCACTCAAGGCTTGA", "PBM binding z-score": -1.36},
      {"sequence": "GCAGAGAGGTGAAACGCAGGTAACTCAGGGTGGC", "PBM binding z-score": -1.3},
      {"sequence": "TCTTGTAGATTAAGCAGGTTAAGAAAGCCTGAGT", "PBM binding z-score": -0.31},
      {"sequence": "CCTGGTAGGTCAATGGTCAGCTAAAGCAGCTCGC", "PBM binding z-score": 0.463},
      {"sequence": "GCAGACAGGTGAAACGCACGTAACTCAGGGTGGC", "PBM binding z-score": -0.898},
      {"sequence": "TCTAGAAGGCCAGAGGGTCACTCAAGAGGTACGG", "PBM binding z-score": -0.671},
      {"sequence": "GGAGACAGGTGAAACGCAGGTAACTCAGGGTGGC", "PBM binding z-score": -0.712}
    ]}
  ]
}
